# Screening results as filed in PubChem BioAssay.
# CYP2C19 inh – blockers of cytochrome P450 2C19 activity – biochemical, luminescence, ADME assay, primary screen; CYP2C19 Supersomes, luciferin-H EGE luminescence, 30 min; AID 778, 2007; P33261; inhibition, % at 5 µM; actives 21% (n = 96,000);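 active means CYP2C19 inhibition above a set limit at 5 µM in the primary screen, cut at about 50% in these data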;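 further: plate controls were negative control wells for no effect and 2.5 mM tranylcypromine positive control for full effect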
# PostGolgi yeast – phenotypic screen on post-Golgi transport, primary screen. inhibition, % at 10 µM. actives 0.9% (n = 98,000). post-Golgi transport phenotypic cell assay. AID 739, 2007;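 further: yeast cells grown in 1536-well plates; yeast grown about 18 h at 30C before absorbance read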
# CYP2C9 inh – blockers of cytochrome P450 2C9 activity – biochemical, luminescence, ADME assay, primary screen. P11712. CYP2C9 Supersomes, luciferin-H conversion. inhibition, % at 5 µM. actives 20% (n = 96,000). AID 777, 2007;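 active means blocking of liver enzyme CYP2C9 beyond about 50% at 5 µM, limit read from the data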
# Target sequence (P11712 whole entry, looked up): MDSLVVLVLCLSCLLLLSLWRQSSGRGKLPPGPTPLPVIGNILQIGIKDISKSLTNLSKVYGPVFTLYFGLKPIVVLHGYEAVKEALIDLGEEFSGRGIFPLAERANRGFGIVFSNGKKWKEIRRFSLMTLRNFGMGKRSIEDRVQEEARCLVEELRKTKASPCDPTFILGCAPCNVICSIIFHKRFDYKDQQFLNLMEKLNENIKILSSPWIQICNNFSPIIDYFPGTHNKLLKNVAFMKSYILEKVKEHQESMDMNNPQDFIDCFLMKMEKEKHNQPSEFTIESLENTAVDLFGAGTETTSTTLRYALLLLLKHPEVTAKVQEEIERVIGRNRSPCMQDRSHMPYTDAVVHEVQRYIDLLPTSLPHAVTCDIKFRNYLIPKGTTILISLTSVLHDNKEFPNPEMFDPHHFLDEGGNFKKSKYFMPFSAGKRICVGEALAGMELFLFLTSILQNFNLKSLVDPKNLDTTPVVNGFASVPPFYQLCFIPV
# CYP2C19 act – human CYP2C19 activators, primary screen, biochemical, luminescence | Cytochrome P450 2C19 (Homo sapiens), P33261 | recombinant CYP2C19, luciferin-H EGE luminescence; active compounds read high; 0 = fully inhibited enzyme, 1 = untreated enzyme | activation factor at 5 µM | 96,000 tested, under 10 active | AID 1025, 2008;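 active means activation factor of at least 2 at 5 µM in the primary screen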;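 further: 0 = wells with 2.5 mM tranylcypromine and 1 = vehicle-only wells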
# CYP2C9 act – human CYP2C9 activators, primary screen, biochemical, luminescence; activation factor at 5 µM; recombinant CYP2C9, luciferin-H conversion; active compounds read high; factor 1 = untreated enzyme, 0 = blocked; actives 1.4% (n = 96,000); AID 1024, 2008;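 active means activation factor of 2 or more for CYP2C9 at a 5 µM dose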;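 further: 0 = sulfaphenazole-blocked wells and 1 = vehicle-only wells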
# PostGolgi ctrl – growth inhibition of yeast control strain, primary screen, counter-screen for post-Golgi transport modulator project | efflux-deficient yeast background strain, growth absorbance A615, 16 h | inhibition, % at 10 µM | actives 5% (n = 98,000) | AID 738, 2007
# Starred values were filed as active, the others as inactive; x = no result given. The list is not random: actives were taken first. Their share in the collection is about 32%. Unless noted, no stated cut-off is given here; in the data, active means inhibition above about 30%; inactive means the rest.
SMILES,CYP2C19 inh,PostGolgi yeast,CYP2C9 inh,CYP2C19 act,CYP2C9 act,PostGolgi ctrl
CCCOC(=O)c1ccc(NC(=O)c2cn(CC)c3nc(C)ccc3c2=O)cc1,-3,-2,11,1,0.9,3
N=c1cc(C2(O)CCCCC2)n2c(nc3ccccc32)s1,31,7,58*,0.7,0.4,5
Cc1ccc(NC(=O)CCC(=O)NNC(=O)c2ccco2)cc1C,2,1,-2,1,1,-6
COc1cccc(NC(=O)CN2CCN(c3ccccc3F)CC2)c1,62*,-8,67*,0.4,0.3,32*
CCOC(=O)c1sc(SCC(=O)Nc2ccc(N(C)C)cc2)nc1N,69*,1,57*,0.3,0.4,-7
Cc1c(OCc2nn[nH]n2)ccc2c(-c3ccccc3)cc(=O)oc12,95*,2,98*,0,0,1
CCOc1ccc(NC(=O)CSc2nc3ccccc3c(=O)n2CCNC(C)=O)cc1,6,2,6,0.9,0.9,4
COc1ccc(C/C(N)=N/OC(=O)Cc2ccccc2)cc1,0,5,0,1,1,3
CCOc1cc(-c2cn(S(=O)(=O)c3cccc4nsnc34)nc2N)cc(OCC)c1OCC,-3,8,36,1,0.6,4
CCCOC(=O)c1ccc(Oc2c(-c3ccc(O)cc3O)n[nH]c2C)cc1,87*,1,98*,0.1,0,38*
c1coc(-c2nc(-c3ccncc3)no2)c1,87*,0,35,0.1,0.7,2
COc1ccc(Nc2oc(-c3cccs3)nc2C#N)cc1,28,-3,17,0.7,0.8,13
Cc1ccc(CNC(=O)c2ccc(Cn3nc(C)c(Cl)c3C)o2)cc1,78*,104*,45,0.2,0.6,100*
Cc1cc(C(=O)N/N=C/c2cccc([N+](=O)[O-])c2)c(C)o1,8,-6,10,0.9,0.9,11
Cc1ccc(CC(=O)Nc2nc3c(s2)CCCC3)cc1,42,-2,87*,0.6,0.1,3
O=C(O)Cn1c(CC(=O)N2CCCC2)nc2ccccc21,6,-9,27,0.9,0.7,9
C=CCn1c(N)c(C(=O)OC(C)(C)C)c2nc3ccccc3nc21,63*,19,77*,0.4,0.2,10
CCn1c(Cn2nnc(-c3ccccc3)n2)nnc1SCC(=O)Nc1cccc(C)c1C,68*,-4,57*,0.3,0.4,8
O=C(Oc1ccc(-c2nnco2)cc1)N(c1ccccc1)c1ccccc1,69*,-5,39,0.3,0.6,26
CCOC(=O)Cc1nnc(NC(=O)c2ccccc2OCC)s1,x,-11,x,x,x,9
COc1ccc(/C=N/NC(=O)Cc2csc(Nc3cccc(C(F)(F)F)c3)n2)cc1C,x,9,x,x,x,20
CC1=CC(C)(C)N2C(=O)C3(C(C#N)=C(N)OC4=C3C(=O)CC(C)(C)C4)c3cc(C)cc1c32 (stereo not given),16,-4,31,0.8,0.7,-9
Cc1nc(SCC(=O)NC2CCCC2)[nH]c(=O)c1Cc1ccccc1,16,-3,46,0.8,0.5,4
NC(Cc1cccc2nsnc12)C(=O)O (stereo not given),2,6,6,1,0.9,7
Cc1cccc(NC(=O)C2CCCN2C(=O)OCC(C)C)c1 (stereo not given),34,-4,15,0.7,0.9,6
SMILES,CYP2C19 inh,PostGolgi yeast,CYP2C9 inh,CYP2C19 act,CYP2C9 act,PostGolgi ctrl
CCN1CCN(CCn2c(=S)[nH]c3cc4c(cc3c2=O)OCO4)CC1,9,-7,8,0.9,0.9,2
Cc1ccc(N=N/C(=C\O)C(=O)c2ccncc2)cc1,95*,0,88*,0,0.1,10
CCOC(=O)C1=C(Cn2cnc3ccccc32)NC(=O)NC1c1ccc(OC)cc1 (stereo not given),54*,-2,67*,0.5,0.3,-14
CCCCn1c(SCC(=O)NCc2ccco2)nc2cc(S(N)(=O)=O)ccc21,56*,8,68*,0.4,0.3,10
COC(=O)c1[nH]c2c(c1C)C(=O)CC(c1ccccc1)C2 (stereo not given),53*,7,71*,0.5,0.3,18
CCOC(=O)N1CCN(c2nc(-c3cccs3)cc(C(F)(F)F)n2)CC1,8,-3,7,0.9,0.9,12
CN(C)C(=O)N1CCC(C(=O)NCC2CCCO2)CC1 (stereo not given),-9,-4,-6,1.1,1.1,3
CC(Oc1ccc(Cl)cc1Cl)C(=O)NC1CCSC1=O (stereo not given),93*,-6,41,0.1,0.6,13
Cc1ccc(C)c(N2CCN(CC3CC=CCC3)CC2)c1 (stereo not given),11,12,6,0.9,0.9,1
Cc1ccc(-c2ccc(=O)n(CCC(=O)NCc3ccccn3)n2)cc1,9,1,10,0.9,0.9,-6
O=C(N/N=C/c1ccco1)c1cc(-c2cccc3ccccc23)n[nH]1,15,-1,36,0.8,0.6,14
COc1ccc(C)cc1NC(=O)c1ccoc1C,2,-3,-22,1,1.2,20
O=C(Cn1nnc(-c2ccncc2)n1)N1CCc2ccccc21,24,0,70*,0.8,0.3,12
CCC(C)(C)NC(=O)CN(Cc1cccs1)C(=O)C(=O)Nc1ccc2c(c1)OCCO2,46,-3,72*,0.5,0.3,7
Cc1ccccc1S(=O)(=O)Nc1nc2ccccc2nc1NCCO,19,-2,100*,0.8,0,-7
Cc1cnc(NC(=O)COc2cccc3c2OC(C)(C)C3)s1,12,-3,24,0.9,0.8,3
CCn1c(SCC(=O)NCc2ccccc2)nnc1-c1ccccc1O,57*,-5,52*,0.4,0.5,4
CN(Cc1ccccc1)c1nc2c(c(=O)n(C)c(=O)n2C)n1CCCc1ccccc1,88*,0,97*,0.1,0,43*
Cc1ccc(C(=O)Nc2nccs2)cc1S(=O)(=O)N1CCCCC1,66*,7,68*,0.3,0.3,28
Cc1cc(NC(=O)c2cccc(S(=O)(=O)N3CCOCC3)c2)c2ccccc2n1,3,9,-15,1,1.2,0
